Laboratory results published in PMC11006913.
Substitutions are numbered along the chain they refer to.

What follows are sequences tested against NKX2-5 (Homo sapiens, UniProt P52952 125-210, R139K) (assay: PBM; 200 nM protein, PBS). Details: dsDNA, one strand shown.
Sequence of NKX2-5 (P52952 125-210 R139K): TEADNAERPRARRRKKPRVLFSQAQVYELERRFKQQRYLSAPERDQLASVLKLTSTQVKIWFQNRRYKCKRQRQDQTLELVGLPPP
For AAGTGGGT, the binding signal was 12.4 upbm affinity estimate (log intensity, higher = more binding, comparable within an allelic series).
For AAGTGGCG, the binding signal was 12.2 upbm affinity estimate (log intensity, higher = more binding, comparable within an allelic series).
In the case of TAAGTGCA, the binding signal is reported as 12.6 upbm affinity estimate (log intensity, higher = more binding, comparable within an allelic series).
With CCACGGCG the binding signal was 8.49 upbm affinity estimate (log intensity, higher = more binding, comparable within an allelic series).
CCTCCGGA was tested, and the binding signal was 8.88 upbm affinity estimate (log intensity, higher = more binding, comparable within an allelic series).
For CGTCGGTC, the binding signal was 8.88 upbm affinity estimate (log intensity, higher = more binding, comparable within an allelic series).
For CACACTTA, the binding signal was 12.5 upbm affinity estimate (log intensity, higher = more binding, comparable within an allelic series).
AAGTGGGC was tested, and the binding signal was 12.4 upbm affinity estimate (log intensity, higher = more binding, comparable within an allelic series).
With AGTCCTTA the binding signal was 11.3 upbm affinity estimate (log intensity, higher = more binding, comparable within an allelic series).
For CACTTAGG, the binding signal was 12.6 upbm affinity estimate (log intensity, higher = more binding, comparable within an allelic series).
In the case of AAGTGCCT, the binding signal is reported as 12.4 upbm affinity estimate (log intensity, higher = more binding, comparable within an allelic series).
With CTAAGTAC the binding signal was 12.3 upbm affinity estimate (log intensity, higher = more binding, comparable within an allelic series).
In the case of ACTTAAGA, the binding signal is reported as 12.3 upbm affinity estimate (log intensity, higher = more binding, comparable within an allelic series).
For ACAATTAC, the binding signal was 10.9 upbm affinity estimate (log intensity, higher = more binding, comparable within an allelic series).
For CTGGCCGA, the binding signal was 8.94 upbm affinity estimate (log intensity, higher = more binding, comparable within an allelic series).
AGCCCAGG was tested, and the binding signal was 8.68 upbm affinity estimate (log intensity, higher = more binding, comparable within an allelic series).
CACTTGTA was tested, and the binding signal was 12.5 upbm affinity estimate (log intensity, higher = more binding, comparable within an allelic series).
CCGACGCA was tested, and the binding signal was 8.78 upbm affinity estimate (log intensity, higher = more binding, comparable within an allelic series).
In the case of CGACTGGC, the binding signal is reported as 8.66 upbm affinity estimate (log intensity, higher = more binding, comparable within an allelic series).
CAAGTGGG was tested, and the binding signal was 12.3 upbm affinity estimate (log intensity, higher = more binding, comparable within an allelic series).
For ACACGTGT, the binding signal was 9.32 upbm affinity estimate (log intensity, higher = more binding, comparable within an allelic series).
With AGCACTTG the binding signal was 12.4 upbm affinity estimate (log intensity, higher = more binding, comparable within an allelic series).
CGGTGGAG was tested, and the binding signal was 8.95 upbm affinity estimate (log intensity, higher = more binding, comparable within an allelic series).
In the case of AAGTGGCC, the binding signal is reported as 12.4 upbm affinity estimate (log intensity, higher = more binding, comparable within an allelic series).
With ACTAAGTG the binding signal was 12.3 upbm affinity estimate (log intensity, higher = more binding, comparable within an allelic series).
In the case of GCGCGTCC, the binding signal is reported as 8.83 upbm affinity estimate (log intensity, higher = more binding, comparable within an allelic series).
GCACTTAC was tested, and the binding signal was 12.3 upbm affinity estimate (log intensity, higher = more binding, comparable within an allelic series).
With GCGGCCAC the binding signal was 8.75 upbm affinity estimate (log intensity, higher = more binding, comparable within an allelic series).
For GTCCCAGA, the binding signal was 8.89 upbm affinity estimate (log intensity, higher = more binding, comparable within an allelic series).
CAGCGTCC was tested, and the binding signal was 8.7 upbm affinity estimate (log intensity, higher = more binding, comparable within an allelic series).
In the case of CTAAGTGC, the binding signal is reported as 12.8 upbm affinity estimate (log intensity, higher = more binding, comparable within an allelic series).
In the case of CGTTCCGC, the binding signal is reported as 8.99 upbm affinity estimate (log intensity, higher = more binding, comparable within an allelic series).
In the case of GAAGTGGA, the binding signal is reported as 11.7 upbm affinity estimate (log intensity, higher = more binding, comparable within an allelic series).
With CCAGCAGC the binding signal was 8.8 upbm affinity estimate (log intensity, higher = more binding, comparable within an allelic series).
In the case of CCAGCAGG, the binding signal is reported as 8.6 upbm affinity estimate (log intensity, higher = more binding, comparable within an allelic series).
In the case of CGACCTCG, the binding signal is reported as 9.01 upbm affinity estimate (log intensity, higher = more binding, comparable within an allelic series).
For CACTTACC, the binding signal was 12.4 upbm affinity estimate (log intensity, higher = more binding, comparable within an allelic series).
In the case of ACACTTAG, the binding signal is reported as 12.6 upbm affinity estimate (log intensity, higher = more binding, comparable within an allelic series).
With CAGGTCGC the binding signal was 9.22 upbm affinity estimate (log intensity, higher = more binding, comparable within an allelic series).

These sequences were tested against T1, NKX2-6 (Homo sapiens, UniProt A6NCS4 118-204, R150C) (assay: PBM; 200 nM protein, PBS). Details: dsDNA, one strand shown.
T1 sequence: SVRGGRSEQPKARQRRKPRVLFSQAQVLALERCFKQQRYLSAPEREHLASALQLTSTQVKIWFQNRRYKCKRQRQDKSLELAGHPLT
AAGTGGGT was tested, and the binding signal was 11.6 upbm affinity estimate (log intensity, higher = more binding, comparable within an allelic series).
With AAGTGGCG the binding signal was 11.6 upbm affinity estimate (log intensity, higher = more binding, comparable within an allelic series).
In the case of TAAGTGCA, the binding signal is reported as 11.9 upbm affinity estimate (log intensity, higher = more binding, comparable within an allelic series).
CCACGGCG was tested, and the binding signal was 9.16 upbm affinity estimate (log intensity, higher = more binding, comparable within an allelic series).
CCTCCGGA was tested, and the binding signal was 9.54 upbm affinity estimate (log intensity, higher = more binding, comparable within an allelic series).
In the case of CGTCGGTC, the binding signal is reported as 9.56 upbm affinity estimate (log intensity, higher = more binding, comparable within an allelic series).
For CACACTTA, the binding signal was 11.7 upbm affinity estimate (log intensity, higher = more binding, comparable within an allelic series).
In the case of AAGTGGGC, the binding signal is reported as 11.5 upbm affinity estimate (log intensity, higher = more binding, comparable within an allelic series).
For AGTCCTTA, the binding signal was 10.8 upbm affinity estimate (log intensity, higher = more binding, comparable within an allelic series).
In the case of CACTTAGG, the binding signal is reported as 11.7 upbm affinity estimate (log intensity, higher = more binding, comparable within an allelic series).
AAGTGCCT was tested, and the binding signal was 11.7 upbm affinity estimate (log intensity, higher = more binding, comparable within an allelic series).
For CTAAGTAC, the binding signal was 11.7 upbm affinity estimate (log intensity, higher = more binding, comparable within an allelic series).
CTGGCCGA was tested, and the binding signal was 9.45 upbm affinity estimate (log intensity, higher = more binding, comparable within an allelic series).
With CACTTGTA the binding signal was 11.6 upbm affinity estimate (log intensity, higher = more binding, comparable within an allelic series).
In the case of CGACTGGC, the binding signal is reported as 9.39 upbm affinity estimate (log intensity, higher = more binding, comparable within an allelic series).
For CAAGTGGG, the binding signal was 11.7 upbm affinity estimate (log intensity, higher = more binding, comparable within an allelic series).
In the case of AGCACTTG, the binding signal is reported as 11.6 upbm affinity estimate (log intensity, higher = more binding, comparable within an allelic series).
With AAGTGGCC the binding signal was 11.6 upbm affinity estimate (log intensity, higher = more binding, comparable within an allelic series).
For ACTAAGTG, the binding signal was 11.6 upbm affinity estimate (log intensity, higher = more binding, comparable within an allelic series).
With GCGCGTCC the binding signal was 9.52 upbm affinity estimate (log intensity, higher = more binding, comparable within an allelic series).
In the case of GCACTTAC, the binding signal is reported as 11.6 upbm affinity estimate (log intensity, higher = more binding, comparable within an allelic series).
In the case of GCGGCCAC, the binding signal is reported as 9.34 upbm affinity estimate (log intensity, higher = more binding, comparable within an allelic series).
With CAGCGTCC the binding signal was 9.46 upbm affinity estimate (log intensity, higher = more binding, comparable within an allelic series).
CTAAGTGC was tested, and the binding signal was 11.8 upbm affinity estimate (log intensity, higher = more binding, comparable within an allelic series).
GAAGTGGA was tested, and the binding signal was 11.3 upbm affinity estimate (log intensity, higher = more binding, comparable within an allelic series).
For CACTTACC, the binding signal was 11.6 upbm affinity estimate (log intensity, higher = more binding, comparable within an allelic series).
For ACACTTAG, the binding signal was 11.7 upbm affinity estimate (log intensity, higher = more binding, comparable within an allelic series).

These sequences were tested against MSX2 (Homo sapiens, UniProt P35548 130-214, R199I) (assay: PBM; 200 nM protein, PBS). Details: dsDNA, one strand shown.
Sequence of MSX2 (Homo sapiens, UniProt P35548 130-214, R199I) (P35548 130-214 R199I): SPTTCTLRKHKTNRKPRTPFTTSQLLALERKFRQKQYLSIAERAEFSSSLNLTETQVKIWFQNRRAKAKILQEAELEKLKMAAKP
ACAATTAC was tested, and the binding signal was 12.3 upbm affinity estimate (log intensity, higher = more binding, comparable within an allelic series).
With AGCCCAGG the binding signal was 9.6 upbm affinity estimate (log intensity, higher = more binding, comparable within an allelic series).
In the case of CCGACGCA, the binding signal is reported as 9.38 upbm affinity estimate (log intensity, higher = more binding, comparable within an allelic series).

The sequences below were run against T2, NKX2-6 (Homo sapiens, UniProt A6NCS4 118-204) (assay: PBM; 200 nM protein, PBS). Details: dsDNA, one strand shown.
T2 sequence: T1 sequence with C33R
In the case of AAGTGGGT, the binding signal is reported as 13.5 upbm affinity estimate (log intensity, higher = more binding, comparable within an allelic series).
For TAAGTGCA, the binding signal was 13.5 upbm affinity estimate (log intensity, higher = more binding, comparable within an allelic series).
For CGTCGGTC, the binding signal was 9.23 upbm affinity estimate (log intensity, higher = more binding, comparable within an allelic series).
For CACACTTA, the binding signal was 13.5 upbm affinity estimate (log intensity, higher = more binding, comparable within an allelic series).
In the case of CACTTAGG, the binding signal is reported as 13.5 upbm affinity estimate (log intensity, higher = more binding, comparable within an allelic series).
In the case of CTAAGTAC, the binding signal is reported as 13.4 upbm affinity estimate (log intensity, higher = more binding, comparable within an allelic series).
ACTTAAGA was tested, and the binding signal was 13.4 upbm affinity estimate (log intensity, higher = more binding, comparable within an allelic series).
With CACTTGTA the binding signal was 13.4 upbm affinity estimate (log intensity, higher = more binding, comparable within an allelic series).
For AAGTGGCC, the binding signal was 13.3 upbm affinity estimate (log intensity, higher = more binding, comparable within an allelic series).
In the case of ACTAAGTG, the binding signal is reported as 13.3 upbm affinity estimate (log intensity, higher = more binding, comparable within an allelic series).
With GCACTTAC the binding signal was 13.3 upbm affinity estimate (log intensity, higher = more binding, comparable within an allelic series).
For GTCCCAGA, the binding signal was 9.24 upbm affinity estimate (log intensity, higher = more binding, comparable within an allelic series).
With CTAAGTGC the binding signal was 13.7 upbm affinity estimate (log intensity, higher = more binding, comparable within an allelic series).
For CGTTCCGC, the binding signal was 9.44 upbm affinity estimate (log intensity, higher = more binding, comparable within an allelic series).
CCAGCAGC was tested, and the binding signal was 9.28 upbm affinity estimate (log intensity, higher = more binding, comparable within an allelic series).
CACTTACC was tested, and the binding signal was 13.4 upbm affinity estimate (log intensity, higher = more binding, comparable within an allelic series).
With ACACTTAG the binding signal was 13.5 upbm affinity estimate (log intensity, higher = more binding, comparable within an allelic series).

Each sequence was assayed against MSX2 (Homo sapiens, UniProt P35548 130-214) (assay: PBM; 200 nM protein, PBS). Details: dsDNA, one strand shown.
Sequence of MSX2 (Homo sapiens, UniProt P35548 130-214) (P35548 130-214): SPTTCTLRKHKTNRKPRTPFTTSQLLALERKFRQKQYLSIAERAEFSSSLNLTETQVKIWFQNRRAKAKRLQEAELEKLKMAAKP
ACAATTAC was tested, and the binding signal was 13.5 upbm affinity estimate (log intensity, higher = more binding, comparable within an allelic series).
With AGCCCAGG the binding signal was 9.67 upbm affinity estimate (log intensity, higher = more binding, comparable within an allelic series).
With CCGACGCA the binding signal was 9.17 upbm affinity estimate (log intensity, higher = more binding, comparable within an allelic series).

The sequences below were run against T3, NKX2-4 (Homo sapiens, UniProt Q9H2Z4 175-261, R246Q) (assay: PBM; 200 nM protein, PBS). Details: dsDNA, one strand shown.
T3 sequence: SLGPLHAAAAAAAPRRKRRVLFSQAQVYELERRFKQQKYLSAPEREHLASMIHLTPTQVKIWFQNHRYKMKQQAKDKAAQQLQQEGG
For ACTTAAGA, the binding signal was 12.9 upbm affinity estimate (log intensity, higher = more binding, comparable within an allelic series).
In the case of CACTTGTA, the binding signal is reported as 12.9 upbm affinity estimate (log intensity, higher = more binding, comparable within an allelic series).
With AGCACTTG the binding signal was 13 upbm affinity estimate (log intensity, higher = more binding, comparable within an allelic series).
